Screening data: PubChem BioAssay, National Center for Advancing Translational Sciences (NCATS)
Pf Dd2 growth: qHTS Primary assay for Inhibitors of Plasmodium falciparum Dd2 growth in vitro; P. falciparum Dd2 growth, SYBR Green, 72 h; Potency, µM (highest dose often 28.9 µM), inactives show top-dose activity, negative = inhibition, hits mostly inhibitors; 120,000 compounds, 4.3% hits; AID 1347417, 2020; active means well fitted inhibition curve with a large enough effect;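 further: plate controls were DMSO vehicle for no effect and reference drug for full effect; nearly all actives have a fitted effect of over 65% in size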
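Readout: SYBR Green fluorescence, 485 nm excitation, 535 nm emission, after ~16 h lysis at 37C. Before that, Dd2-infected red cells (2.5% hematocrit) grew 72 h with compound, 29 uM top final concentration.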
Numbers without * were called inactive; i = inactive; [ ] = dose if it differs, or a comment. The sample as a whole holds a higher share of hits than the screen did. Potency means the concentration at half of the fitted maximal effect.

SMILES | Pf Dd2 growth
c1ccc(-c2ccc(CN3CCOC[C@H](Oc4cnccn4)C3)cc2)cc1 | 5.6µM*
Cc1cc(C(=O)N2CCC(Cc3ccc(C(N)=O)cc3)CC2)nn1C | -16%
CC(C)N1C(=O)C(CC(=O)O)=C2CCCCC21 (stereo not drawn) | 20%
Cc1nc(CN2CC3(CCN(C)C3)c3cc(C(=O)NCCc4ccccc4)ccc32)cs1 (stereo not drawn) | 11µM*
COc1cc(C(=O)Nc2ccc(NC(=O)c3ccc(C(C)(C)C)cc3)cc2)cc(OC)c1OC | i
Cc1csc2c(NCCC3CN(c4cnn(C)c(=O)c4)CCO3)ncnc12 (stereo not drawn) | -18%
O=C(c1ccccc1Cl)N1CCC(c2nc3ccccc3s2)CC1 | 88%
Cc1cc(C)cc(Nc2nc(-c3ccccc3F)no2)c1 | 13µM*
Cc1ccc(-c2cc3c(=O)n(CCNC(=O)c4cc(Cl)ccc4F)ccn3n2)c(C)c1 | i
COc1cc(C(=O)Nc2nc3c(s2)Cc2c(Br)ccc(OC)c2-3)cc(OC)c1OC | 3.2µM*
COc1ccccc1OCC(=O)NCC1CCCN(Cc2ccc(C)c(C)c2)C1 (stereo not drawn) | -7%
COc1cccc(-c2cn3c(n2)sc2cc(C(=O)NCCc4ccccc4)ccc23)c1 | i
CC(C)c1noc(-c2cn(C3CCN(C(=O)c4cccc(C(F)(F)F)c4)C3)nn2)n1 (stereo not drawn) | 10µM*
c1cnc2nc(-c3ccncc3)[nH]c2c1 | -19%[44.1 µM]
COc1ccc(CCNC(=O)c2ccc3c(c2)nc2n3CCC(C)C2)cc1OC (stereo not drawn) | 1%
COc1ccc(C(=O)N[C@@H](Cc2ccccc2)C(=O)N2CCCOCCNC(=O)CC2)cc1F | -24%
CN(C)S(=O)(=O)N1CCCC1C(=O)Nc1ccc(-c2cccc(F)c2)cc1 (stereo not drawn) | -6%
CN(Cc1ccc(F)cc1)S(C)(=O)=O | 7%[44.1 µM]
CCCS(=O)(=O)c1nc(S(=O)(=O)c2ccc(C)cc2)c(NCC(C)C)s1 | 8.9µM*
COc1ccc(NC(=O)N2[C@H]3CC[C@@H]2c2cncnc2C3)cc1F | -18%
CCOC(=O)C1(Cc2ccccc2F)CCCN(C(=O)c2ccc(OC)nc2OC)C1 (stereo not drawn) | i
Cc1[nH]ncc1CNC(=O)CCC1CCCN(S(=O)(=O)c2cccc(F)c2)C1 (stereo not drawn) | -4%
COc1cccc(CSc2nc3ccncc3n2CC(=O)Nc2ccc(OC)c(OC)c2OC)c1 | -10%
CCN(Cc1ccccc1)S(=O)(=O)c1ccc(F)c(C(=O)Nc2cc(C)ccc2OC)c1 | 24%
COc1ccc(C(=O)N2CCn3c(nnc3-c3cccnc3)C2)cc1 | 8%
SMILES | Pf Dd2 growth
CC1CCC2(CC1)NC(=O)N(CC(=O)NC(C)(C)C)C2=O (stereo not drawn) | 1%
O=C(C[C@@H]1C[C@H]2O[C@H](CNC3CCCCC3)[C@@H](O)[C@H]2O1)N1CCOCC1 | 23%[44.1 µM]
CCOc1ccccc1CN1CCC2(CCN(CCC(C)C)CC2)Oc2ccccc21 | 1µM*
CC(C)CCNC(=O)c1cnc2c(c1)N([S+](=O)([O-])c1cccnc1)CCC2 | -15%[44.1 µM]
Cc1cc(N2CCN(C)CC2)nc2ccc(NC(=O)Nc3ccc(Cl)cc3)cc12 | 11µM*
O=C1N[C@H](CC(=O)N2CCOC(c3ccccc3)C2)C(=O)Nc2ccccc21 (stereo partly drawn) | -18%
O=C(c1cc(-c2ccc(F)cc2)nc2ccccc12)N1CCCC(c2nc(C3CCOCC3)no2)C1 (stereo not drawn) | i
C[C@@H]1C(=O)O[C@H]2[C@H]1CC[C@@]1(C)Cc3sc(NC(=O)COc4ccccc4)nc3[C@@H](C)[C@H]21 | 7.1µM*
O=C(CCCCCn1c(=O)[nH]c2ccccc2c1=O)NCc1ccc(Cl)cc1 | i
Cc1cn2nnc(C(=O)N3CCN(c4ccccc4)CC3)c2c(=O)[nH]1 | -6%
O=S(=O)(c1ccc(F)cc1)N1CCOC[C@H](Oc2cnccn2)C1 | 16%[44.1 µM]
N#CC1=C(N)N(c2cccc(Cl)c2)C2=C(C(=O)CCC2)C1c1cc(CN2CCOCC2)cs1 (stereo not drawn) | 10µM*
CC(=O)N[C@H]1C[C@@H](Cc2cc(CN(C)C)on2)C1(C)C | -17%[44.1 µM]
COc1ccccc1-c1cnc(Nc2cncnc2)c2c1CCO2 | i
CN1CCC(Oc2nccnc2N2CCOCC2)C1 (stereo not drawn) | 25%
C=CCNC(=O)N1CCOC(CN(CC(C)C)C(=O)c2ccc(OC)c(OC)c2)C1 (stereo not drawn) | -17%
CCC(c1cccs1)N1C(=O)[C@H]2CN(S(=O)(=O)c3ccc(Cl)cc3)C[C@H]2C1=O (stereo partly drawn) | -6%
COc1ccc(-c2cc(N3CCC(NC(=O)c4ccccc4Cl)CC3)n[nH]2)cc1 | -2%
COc1ccc(-n2nc(C3CCCN(Cc4cccc5ccccc45)C3)[nH]c2=O)cc1 (stereo not drawn) | -18%
CNC(=O)CN(C)C(=O)[C@H]1CN(Cc2ccccc2)C[C@H]1C(=O)O | -16%
COCCCNC(=O)CCc1nc(C2CCCN2S(C)(=O)=O)no1 (stereo not drawn) | 76%
Cc1noc2c(-c3cccnc3N3CC(O)C3)cc(-c3ccccc3)nc12 | -12%[44.1 µM]
